Data published in the supplement of paper PMC11732987, “Enantioselective OTUD7B fragment discovery through chemoproteomics screening and high-throughput optimisation” (Communications Chemistry, 2025).

What was measured:
Test in all cases: log2 ratio of Biotin-Ahx-Ub-VS probe labelling (fragment/DMSO); higher = less target engagement (more negative = stronger competition), active = hit call of the paper (q ≤ 0.05, log2 ratio ≤ -1)
Conditions in all cases: compound concentration: 200 uM; treatment time: 3 h
USP42 = molecular target: T1, USP42 (UniProt Q9H9J4)
T1 sequence (whole entry): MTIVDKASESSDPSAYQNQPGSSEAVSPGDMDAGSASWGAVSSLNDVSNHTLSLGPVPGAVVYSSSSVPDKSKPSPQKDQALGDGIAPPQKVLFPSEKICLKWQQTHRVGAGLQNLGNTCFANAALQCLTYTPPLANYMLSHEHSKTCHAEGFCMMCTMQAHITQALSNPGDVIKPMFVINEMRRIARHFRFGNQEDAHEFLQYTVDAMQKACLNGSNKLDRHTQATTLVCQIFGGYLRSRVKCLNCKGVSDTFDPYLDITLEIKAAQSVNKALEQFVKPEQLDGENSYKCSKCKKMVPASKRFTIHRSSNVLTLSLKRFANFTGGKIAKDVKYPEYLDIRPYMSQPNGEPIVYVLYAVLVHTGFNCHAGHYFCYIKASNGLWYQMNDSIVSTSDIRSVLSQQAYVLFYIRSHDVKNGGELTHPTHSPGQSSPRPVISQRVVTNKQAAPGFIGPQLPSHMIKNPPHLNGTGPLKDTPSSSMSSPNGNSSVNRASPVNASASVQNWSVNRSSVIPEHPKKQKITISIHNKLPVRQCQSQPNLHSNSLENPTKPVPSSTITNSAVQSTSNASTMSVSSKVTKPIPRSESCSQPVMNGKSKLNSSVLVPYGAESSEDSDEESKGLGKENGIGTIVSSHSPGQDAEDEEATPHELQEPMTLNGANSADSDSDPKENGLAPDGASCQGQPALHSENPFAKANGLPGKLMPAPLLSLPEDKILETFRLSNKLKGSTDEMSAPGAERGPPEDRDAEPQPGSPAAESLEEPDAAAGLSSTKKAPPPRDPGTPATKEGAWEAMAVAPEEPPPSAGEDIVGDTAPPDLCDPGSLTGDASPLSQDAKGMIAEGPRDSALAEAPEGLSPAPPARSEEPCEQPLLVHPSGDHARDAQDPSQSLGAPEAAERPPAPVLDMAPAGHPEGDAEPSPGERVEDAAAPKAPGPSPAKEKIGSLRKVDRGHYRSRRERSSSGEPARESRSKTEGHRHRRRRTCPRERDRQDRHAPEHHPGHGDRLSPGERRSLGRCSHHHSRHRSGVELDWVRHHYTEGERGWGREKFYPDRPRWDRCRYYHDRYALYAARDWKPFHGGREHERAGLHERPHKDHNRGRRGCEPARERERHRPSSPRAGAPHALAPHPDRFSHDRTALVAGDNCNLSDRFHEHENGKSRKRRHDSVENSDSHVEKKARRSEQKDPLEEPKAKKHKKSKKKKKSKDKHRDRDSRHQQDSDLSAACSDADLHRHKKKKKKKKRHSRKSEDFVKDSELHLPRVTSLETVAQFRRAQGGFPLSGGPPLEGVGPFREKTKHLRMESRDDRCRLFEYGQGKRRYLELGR
In short: (§1)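 In triplicate, 495 µg of HEK293T lysate per sample was incubated with fragment at 200 µM or vehicle for 3 h. Biotin-Ahx-Ub-VS was then added to 0.5 µM final for 1 h, and labelled DUBs were captured with NeutrAvidin, digested with LysC and trypsin, and measured by diaPASEF LC-MS/MS. Data are average log2 fragment/vehicle ratios by unpaired t-test from global-median-normalised Spectronaut label-free quantities, restricted to proteins with ≥2 unique peptides.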

USP46 = USP46 (UniProt P62068)
USP46, sequence (P62068 whole entry): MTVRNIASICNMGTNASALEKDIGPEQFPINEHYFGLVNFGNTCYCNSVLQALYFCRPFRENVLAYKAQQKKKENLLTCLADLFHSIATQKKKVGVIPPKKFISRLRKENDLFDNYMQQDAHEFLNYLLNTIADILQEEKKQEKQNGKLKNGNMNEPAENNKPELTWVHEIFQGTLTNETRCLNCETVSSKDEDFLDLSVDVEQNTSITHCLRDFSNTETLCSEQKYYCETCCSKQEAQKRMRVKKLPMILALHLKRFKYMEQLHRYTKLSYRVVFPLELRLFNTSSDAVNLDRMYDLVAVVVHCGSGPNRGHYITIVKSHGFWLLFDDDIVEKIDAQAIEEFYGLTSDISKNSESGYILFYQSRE
In short: as §1

USP47 = molecular target: T2, USP47 (UniProt Q96K76)
T2 sequence (whole entry): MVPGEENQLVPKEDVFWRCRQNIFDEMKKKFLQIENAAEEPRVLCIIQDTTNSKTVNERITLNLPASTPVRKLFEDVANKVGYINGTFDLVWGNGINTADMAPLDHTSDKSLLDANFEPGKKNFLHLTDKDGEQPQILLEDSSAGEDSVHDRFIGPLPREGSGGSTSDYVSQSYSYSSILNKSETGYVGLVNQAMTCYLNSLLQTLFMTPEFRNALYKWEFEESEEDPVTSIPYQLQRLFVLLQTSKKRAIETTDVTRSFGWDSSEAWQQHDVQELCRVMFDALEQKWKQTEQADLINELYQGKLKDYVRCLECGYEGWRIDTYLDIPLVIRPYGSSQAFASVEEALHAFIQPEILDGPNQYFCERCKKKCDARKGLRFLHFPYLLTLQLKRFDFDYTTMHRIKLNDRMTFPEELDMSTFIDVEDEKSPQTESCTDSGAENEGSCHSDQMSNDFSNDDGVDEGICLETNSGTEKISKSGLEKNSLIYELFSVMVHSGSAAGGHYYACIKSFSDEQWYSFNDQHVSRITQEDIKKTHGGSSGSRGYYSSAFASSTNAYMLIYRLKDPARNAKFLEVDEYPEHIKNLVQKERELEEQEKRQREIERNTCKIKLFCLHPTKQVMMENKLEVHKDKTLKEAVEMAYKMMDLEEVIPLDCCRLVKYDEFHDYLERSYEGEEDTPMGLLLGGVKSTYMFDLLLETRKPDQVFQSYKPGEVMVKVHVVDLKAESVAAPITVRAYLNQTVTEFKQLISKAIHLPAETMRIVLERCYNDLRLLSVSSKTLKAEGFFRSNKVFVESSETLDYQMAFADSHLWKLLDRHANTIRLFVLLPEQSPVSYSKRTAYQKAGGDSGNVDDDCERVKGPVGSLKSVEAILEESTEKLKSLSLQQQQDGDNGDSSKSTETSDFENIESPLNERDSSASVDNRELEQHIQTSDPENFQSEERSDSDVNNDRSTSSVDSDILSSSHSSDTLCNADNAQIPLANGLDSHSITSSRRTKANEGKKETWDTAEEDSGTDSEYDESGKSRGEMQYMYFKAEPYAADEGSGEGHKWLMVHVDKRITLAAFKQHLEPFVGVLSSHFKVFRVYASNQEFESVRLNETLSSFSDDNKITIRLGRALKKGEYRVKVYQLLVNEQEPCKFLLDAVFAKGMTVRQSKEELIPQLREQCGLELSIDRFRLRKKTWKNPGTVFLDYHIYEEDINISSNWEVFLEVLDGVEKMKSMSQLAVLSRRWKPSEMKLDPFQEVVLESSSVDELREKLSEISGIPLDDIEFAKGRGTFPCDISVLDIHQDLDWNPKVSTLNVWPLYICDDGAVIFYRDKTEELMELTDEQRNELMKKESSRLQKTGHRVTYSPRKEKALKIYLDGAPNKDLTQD
In short: as §1

USP48 = molecular target: T3, USP48 (UniProt Q86UV5)
T3 sequence (whole entry): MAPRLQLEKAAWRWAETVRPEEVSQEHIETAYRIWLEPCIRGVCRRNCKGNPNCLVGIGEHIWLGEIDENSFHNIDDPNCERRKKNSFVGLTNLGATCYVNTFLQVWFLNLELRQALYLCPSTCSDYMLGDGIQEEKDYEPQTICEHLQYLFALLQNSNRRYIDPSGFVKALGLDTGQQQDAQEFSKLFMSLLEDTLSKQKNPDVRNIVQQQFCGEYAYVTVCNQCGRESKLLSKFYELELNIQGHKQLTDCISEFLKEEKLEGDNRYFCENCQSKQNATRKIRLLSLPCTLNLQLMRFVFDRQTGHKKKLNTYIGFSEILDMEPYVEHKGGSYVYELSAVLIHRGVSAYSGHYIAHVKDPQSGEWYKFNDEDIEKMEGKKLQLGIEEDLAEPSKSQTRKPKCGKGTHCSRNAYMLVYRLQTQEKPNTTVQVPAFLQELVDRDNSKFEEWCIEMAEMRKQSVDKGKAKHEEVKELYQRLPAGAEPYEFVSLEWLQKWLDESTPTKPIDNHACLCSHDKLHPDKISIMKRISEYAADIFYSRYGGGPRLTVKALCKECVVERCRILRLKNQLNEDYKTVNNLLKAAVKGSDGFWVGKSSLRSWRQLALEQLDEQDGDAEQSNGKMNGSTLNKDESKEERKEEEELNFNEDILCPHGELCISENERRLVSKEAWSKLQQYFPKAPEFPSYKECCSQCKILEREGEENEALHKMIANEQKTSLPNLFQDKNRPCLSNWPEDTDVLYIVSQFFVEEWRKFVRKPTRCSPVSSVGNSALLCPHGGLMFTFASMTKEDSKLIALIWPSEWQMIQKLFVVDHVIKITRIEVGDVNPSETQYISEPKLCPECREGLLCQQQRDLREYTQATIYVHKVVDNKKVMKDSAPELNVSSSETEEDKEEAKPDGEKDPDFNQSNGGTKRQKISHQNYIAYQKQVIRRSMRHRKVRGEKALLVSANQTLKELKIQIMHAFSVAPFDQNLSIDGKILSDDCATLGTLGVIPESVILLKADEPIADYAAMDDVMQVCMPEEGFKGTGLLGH
In short: as §1

USP5 = molecular target: T4, USP5 (UniProt P45974)
T4 sequence (whole entry): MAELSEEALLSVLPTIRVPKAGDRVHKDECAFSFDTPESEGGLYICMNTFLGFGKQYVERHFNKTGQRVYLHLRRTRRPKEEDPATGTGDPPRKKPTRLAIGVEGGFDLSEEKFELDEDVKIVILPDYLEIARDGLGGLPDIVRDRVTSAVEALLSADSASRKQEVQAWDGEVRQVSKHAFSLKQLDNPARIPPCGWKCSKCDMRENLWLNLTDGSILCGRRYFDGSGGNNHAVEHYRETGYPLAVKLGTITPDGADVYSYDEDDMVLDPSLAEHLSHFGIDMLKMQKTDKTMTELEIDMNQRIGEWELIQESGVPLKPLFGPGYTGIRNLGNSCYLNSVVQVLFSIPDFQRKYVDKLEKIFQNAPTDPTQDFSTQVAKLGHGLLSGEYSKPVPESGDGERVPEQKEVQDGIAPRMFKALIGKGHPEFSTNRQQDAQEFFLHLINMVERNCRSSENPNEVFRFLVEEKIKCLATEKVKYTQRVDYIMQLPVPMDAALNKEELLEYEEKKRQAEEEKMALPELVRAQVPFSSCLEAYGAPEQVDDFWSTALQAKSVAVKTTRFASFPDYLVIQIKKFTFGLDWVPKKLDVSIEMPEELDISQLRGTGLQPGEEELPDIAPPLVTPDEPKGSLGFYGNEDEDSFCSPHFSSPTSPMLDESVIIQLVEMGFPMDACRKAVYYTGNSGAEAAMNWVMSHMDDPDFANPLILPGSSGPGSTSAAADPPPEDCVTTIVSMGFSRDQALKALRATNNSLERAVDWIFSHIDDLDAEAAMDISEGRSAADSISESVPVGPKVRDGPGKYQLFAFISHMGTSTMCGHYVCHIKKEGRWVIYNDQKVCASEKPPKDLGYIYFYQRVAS
In short: as §1

USP54 = USP54 (UniProt Q70EL1)
USP54, sequence (Q70EL1 whole entry): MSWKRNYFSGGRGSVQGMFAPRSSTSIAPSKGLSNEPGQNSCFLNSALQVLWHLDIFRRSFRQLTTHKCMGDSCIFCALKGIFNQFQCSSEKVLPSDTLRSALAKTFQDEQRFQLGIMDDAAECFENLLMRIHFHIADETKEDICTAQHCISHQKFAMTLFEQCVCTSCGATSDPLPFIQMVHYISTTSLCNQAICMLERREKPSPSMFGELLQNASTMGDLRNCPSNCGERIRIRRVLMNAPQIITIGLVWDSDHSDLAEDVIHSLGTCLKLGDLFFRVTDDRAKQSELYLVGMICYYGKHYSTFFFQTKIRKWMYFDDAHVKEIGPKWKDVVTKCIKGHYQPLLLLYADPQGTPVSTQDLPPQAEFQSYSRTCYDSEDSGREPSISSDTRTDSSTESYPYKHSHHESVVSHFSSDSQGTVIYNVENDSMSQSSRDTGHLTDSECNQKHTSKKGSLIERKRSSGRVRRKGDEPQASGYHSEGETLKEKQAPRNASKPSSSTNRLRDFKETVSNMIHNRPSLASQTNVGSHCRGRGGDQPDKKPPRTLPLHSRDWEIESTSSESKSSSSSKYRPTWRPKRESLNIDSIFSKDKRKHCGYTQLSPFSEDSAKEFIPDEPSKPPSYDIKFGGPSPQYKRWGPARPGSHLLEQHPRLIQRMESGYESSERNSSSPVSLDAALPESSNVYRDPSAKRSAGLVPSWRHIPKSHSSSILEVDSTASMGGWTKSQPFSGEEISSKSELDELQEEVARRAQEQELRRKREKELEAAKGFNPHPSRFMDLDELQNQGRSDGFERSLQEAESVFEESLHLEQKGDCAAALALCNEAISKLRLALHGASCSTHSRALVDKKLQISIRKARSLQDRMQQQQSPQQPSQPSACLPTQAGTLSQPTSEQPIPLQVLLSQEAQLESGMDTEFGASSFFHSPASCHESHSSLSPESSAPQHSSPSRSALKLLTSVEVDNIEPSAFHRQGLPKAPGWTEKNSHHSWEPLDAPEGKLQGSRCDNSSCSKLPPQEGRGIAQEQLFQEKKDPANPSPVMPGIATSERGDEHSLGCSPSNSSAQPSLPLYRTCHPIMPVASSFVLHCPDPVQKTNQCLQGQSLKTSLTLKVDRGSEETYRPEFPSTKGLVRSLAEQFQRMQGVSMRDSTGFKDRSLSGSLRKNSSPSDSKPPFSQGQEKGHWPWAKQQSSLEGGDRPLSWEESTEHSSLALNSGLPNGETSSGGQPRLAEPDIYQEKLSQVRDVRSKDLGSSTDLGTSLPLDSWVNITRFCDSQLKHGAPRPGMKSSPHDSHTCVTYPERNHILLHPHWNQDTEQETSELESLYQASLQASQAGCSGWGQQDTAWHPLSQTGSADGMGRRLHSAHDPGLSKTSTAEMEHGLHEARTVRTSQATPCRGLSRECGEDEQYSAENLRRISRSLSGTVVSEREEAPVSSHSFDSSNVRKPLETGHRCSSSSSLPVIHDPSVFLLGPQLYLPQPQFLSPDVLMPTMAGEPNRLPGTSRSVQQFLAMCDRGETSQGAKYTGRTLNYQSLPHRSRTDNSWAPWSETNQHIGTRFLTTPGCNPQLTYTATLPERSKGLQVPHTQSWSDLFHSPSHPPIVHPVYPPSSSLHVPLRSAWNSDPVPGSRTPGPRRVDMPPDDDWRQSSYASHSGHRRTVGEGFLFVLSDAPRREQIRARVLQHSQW
In short: as §1

USP7 = USP7 (UniProt Q93009)
USP7, sequence (Q93009 whole entry, looked up): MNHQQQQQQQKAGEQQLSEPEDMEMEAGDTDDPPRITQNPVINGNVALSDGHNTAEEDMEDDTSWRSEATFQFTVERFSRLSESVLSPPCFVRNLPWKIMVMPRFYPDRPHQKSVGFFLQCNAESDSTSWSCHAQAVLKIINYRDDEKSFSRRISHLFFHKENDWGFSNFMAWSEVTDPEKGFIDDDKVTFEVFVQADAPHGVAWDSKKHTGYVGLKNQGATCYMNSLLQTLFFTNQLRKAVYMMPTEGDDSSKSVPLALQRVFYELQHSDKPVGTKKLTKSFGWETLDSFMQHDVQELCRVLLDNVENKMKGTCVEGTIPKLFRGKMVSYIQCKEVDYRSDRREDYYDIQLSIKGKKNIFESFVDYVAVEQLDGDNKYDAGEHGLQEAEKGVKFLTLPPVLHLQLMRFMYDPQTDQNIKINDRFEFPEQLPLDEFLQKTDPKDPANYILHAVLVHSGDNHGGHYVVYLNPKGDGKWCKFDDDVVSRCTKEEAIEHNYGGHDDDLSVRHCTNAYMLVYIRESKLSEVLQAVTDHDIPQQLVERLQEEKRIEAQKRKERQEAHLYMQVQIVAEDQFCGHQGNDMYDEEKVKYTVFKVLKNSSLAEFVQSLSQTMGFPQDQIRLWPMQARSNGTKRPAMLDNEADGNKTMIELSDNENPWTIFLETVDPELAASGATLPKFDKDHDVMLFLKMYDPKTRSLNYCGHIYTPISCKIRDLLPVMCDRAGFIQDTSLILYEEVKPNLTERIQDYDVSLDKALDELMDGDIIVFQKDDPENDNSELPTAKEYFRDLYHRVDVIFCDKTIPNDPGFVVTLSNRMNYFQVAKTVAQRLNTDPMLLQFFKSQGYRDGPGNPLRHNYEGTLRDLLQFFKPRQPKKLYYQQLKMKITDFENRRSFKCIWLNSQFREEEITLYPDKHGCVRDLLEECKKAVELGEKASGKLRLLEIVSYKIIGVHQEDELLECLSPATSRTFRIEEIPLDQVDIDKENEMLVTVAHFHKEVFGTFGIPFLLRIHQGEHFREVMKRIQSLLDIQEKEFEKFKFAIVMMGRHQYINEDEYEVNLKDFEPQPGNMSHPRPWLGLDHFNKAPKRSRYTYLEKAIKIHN
In short: as §1

USP8 = molecular target: T5, USP8 (UniProt P40818)
T5 sequence (whole entry): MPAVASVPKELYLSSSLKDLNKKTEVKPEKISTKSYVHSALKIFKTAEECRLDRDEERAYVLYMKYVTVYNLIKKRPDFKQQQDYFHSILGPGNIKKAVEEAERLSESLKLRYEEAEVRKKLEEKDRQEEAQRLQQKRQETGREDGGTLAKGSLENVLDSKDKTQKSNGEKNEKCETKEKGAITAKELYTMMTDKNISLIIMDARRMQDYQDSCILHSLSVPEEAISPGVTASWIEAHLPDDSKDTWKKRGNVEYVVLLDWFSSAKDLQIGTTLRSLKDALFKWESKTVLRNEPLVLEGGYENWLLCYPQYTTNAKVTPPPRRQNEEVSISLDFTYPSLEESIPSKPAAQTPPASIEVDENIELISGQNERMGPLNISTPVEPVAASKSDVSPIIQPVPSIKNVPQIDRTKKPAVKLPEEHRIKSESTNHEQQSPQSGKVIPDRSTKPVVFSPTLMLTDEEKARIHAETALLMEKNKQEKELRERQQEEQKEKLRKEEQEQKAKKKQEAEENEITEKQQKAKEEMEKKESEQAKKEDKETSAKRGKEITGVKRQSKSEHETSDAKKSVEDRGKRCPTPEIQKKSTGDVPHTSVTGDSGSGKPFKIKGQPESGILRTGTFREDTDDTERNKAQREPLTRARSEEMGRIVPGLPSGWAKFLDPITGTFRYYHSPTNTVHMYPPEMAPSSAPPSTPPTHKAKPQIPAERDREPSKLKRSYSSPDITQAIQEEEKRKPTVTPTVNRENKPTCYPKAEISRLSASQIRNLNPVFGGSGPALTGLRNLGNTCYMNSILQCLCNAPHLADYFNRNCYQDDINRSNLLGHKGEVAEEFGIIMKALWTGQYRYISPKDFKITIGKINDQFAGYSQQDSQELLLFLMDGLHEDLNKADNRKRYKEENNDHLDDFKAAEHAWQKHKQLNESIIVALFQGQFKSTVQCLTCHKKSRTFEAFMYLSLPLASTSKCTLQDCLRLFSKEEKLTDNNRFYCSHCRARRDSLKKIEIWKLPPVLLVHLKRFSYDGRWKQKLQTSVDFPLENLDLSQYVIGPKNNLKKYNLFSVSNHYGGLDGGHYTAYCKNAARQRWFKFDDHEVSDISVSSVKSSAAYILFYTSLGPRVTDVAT
In short: as §1

Measured: log2 ratio of Biotin-Ahx-Ub-VS probe labelling

CC(=O)Nc1ccc(NC(=O)CCl)cc1
inactive: USP42 0.329 | USP46 -0.0429 | USP47 -0.31 | USP48 -0.256 | USP5 -0.0185 | USP54 0.408 | USP7 -0.267 | USP8 -0.236
